What all share (experiment): DAPPL (digital affinity profiling via proximity ligation, sequencing); 10 mM Tris-HCl pH 7.5, 50 mM NaCl, 1 mM DTT, 4% glycerol, room temperature, 30 min; GST-TFs on glutathione beads, 16-mer random dsDNA library, 0.1% formaldehyde crosslink after washing; high values mean tight binding
What all share (conditions): protein: recombinant; tags: N-terminal GST; dsDNA, one strand shown

One assay concerns the target T1, ERF (Homo sapiens, UniProt P50548 1-548).
T1 sequence: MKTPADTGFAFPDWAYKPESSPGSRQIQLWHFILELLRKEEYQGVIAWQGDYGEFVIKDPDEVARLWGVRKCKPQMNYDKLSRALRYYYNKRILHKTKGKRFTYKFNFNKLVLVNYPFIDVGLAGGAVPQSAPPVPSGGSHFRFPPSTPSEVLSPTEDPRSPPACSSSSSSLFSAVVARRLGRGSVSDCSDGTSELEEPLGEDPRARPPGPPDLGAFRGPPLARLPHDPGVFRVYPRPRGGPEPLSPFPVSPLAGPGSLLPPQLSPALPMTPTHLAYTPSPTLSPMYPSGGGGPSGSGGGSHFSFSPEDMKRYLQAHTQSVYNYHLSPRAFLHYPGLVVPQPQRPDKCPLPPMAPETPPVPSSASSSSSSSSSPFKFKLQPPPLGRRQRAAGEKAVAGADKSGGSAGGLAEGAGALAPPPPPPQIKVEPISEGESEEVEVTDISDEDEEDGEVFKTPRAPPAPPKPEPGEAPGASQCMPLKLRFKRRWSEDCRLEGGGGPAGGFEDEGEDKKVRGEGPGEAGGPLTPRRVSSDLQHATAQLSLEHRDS
The gist of the method:
(§1)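 Pools were built from human transcription factors expressed in yeast as GST fusions, captured on glutathione beads and DNA-barcoded, along with a tag-only sample. Incubation with 200 nmole of a 16-mer random double-stranded DNA library lasted 30 min at room temperature in Tris/NaCl/DTT/glycerol buffer, and was followed by washing, 0.1% formaldehyde crosslinking, proximity ligation, PCR amplification and Illumina NextSeq500 sequencing. Binding signal is the quotient of each hexamer's read frequency for a factor and its frequency for the tag-only sample.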

The next assay concerns the target T2, ETV3L (Homo sapiens, UniProt Q6ZN32 1-361).
T2 sequence: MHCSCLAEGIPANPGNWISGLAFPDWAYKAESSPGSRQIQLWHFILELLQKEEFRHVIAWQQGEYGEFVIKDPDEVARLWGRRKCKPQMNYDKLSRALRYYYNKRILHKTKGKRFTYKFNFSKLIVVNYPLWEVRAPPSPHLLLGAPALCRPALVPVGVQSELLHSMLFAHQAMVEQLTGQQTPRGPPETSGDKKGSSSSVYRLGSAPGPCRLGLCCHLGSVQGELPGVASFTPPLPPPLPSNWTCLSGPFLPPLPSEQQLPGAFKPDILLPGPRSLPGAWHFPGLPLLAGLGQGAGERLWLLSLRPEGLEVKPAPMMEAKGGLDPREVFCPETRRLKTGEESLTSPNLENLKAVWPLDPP
The gist of the method: as §1

Another assay has as its target T3, ETS2 (Homo sapiens, UniProt P15036 1-469).
T3 sequence: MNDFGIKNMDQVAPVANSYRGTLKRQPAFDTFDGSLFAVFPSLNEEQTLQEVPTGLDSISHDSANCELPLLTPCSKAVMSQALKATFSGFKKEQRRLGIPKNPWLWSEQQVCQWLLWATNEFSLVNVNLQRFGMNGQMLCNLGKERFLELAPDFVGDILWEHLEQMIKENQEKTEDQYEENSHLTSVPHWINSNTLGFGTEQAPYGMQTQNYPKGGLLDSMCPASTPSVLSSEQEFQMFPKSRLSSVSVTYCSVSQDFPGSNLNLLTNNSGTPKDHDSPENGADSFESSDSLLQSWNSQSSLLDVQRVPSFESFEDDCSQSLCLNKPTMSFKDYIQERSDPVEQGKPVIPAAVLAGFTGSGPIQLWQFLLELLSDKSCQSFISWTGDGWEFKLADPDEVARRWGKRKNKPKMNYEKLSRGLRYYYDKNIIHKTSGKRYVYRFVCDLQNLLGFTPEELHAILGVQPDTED
The gist of the method: as §1

The next assay addresses T4, SPDEF (Homo sapiens, UniProt O95238 1-335).
T4 sequence: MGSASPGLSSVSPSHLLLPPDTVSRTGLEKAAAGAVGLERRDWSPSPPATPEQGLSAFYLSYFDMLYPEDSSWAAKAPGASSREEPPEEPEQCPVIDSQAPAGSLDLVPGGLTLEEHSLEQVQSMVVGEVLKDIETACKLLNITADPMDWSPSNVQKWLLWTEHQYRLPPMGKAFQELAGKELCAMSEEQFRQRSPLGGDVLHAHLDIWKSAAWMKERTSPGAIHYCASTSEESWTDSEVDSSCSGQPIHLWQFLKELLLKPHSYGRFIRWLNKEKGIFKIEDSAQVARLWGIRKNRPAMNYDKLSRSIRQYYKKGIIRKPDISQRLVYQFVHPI
The gist of the method:
as §1

The target in a further assay is T5, ETV7 (Homo sapiens, UniProt Q9Y603 1-341).
T5 sequence: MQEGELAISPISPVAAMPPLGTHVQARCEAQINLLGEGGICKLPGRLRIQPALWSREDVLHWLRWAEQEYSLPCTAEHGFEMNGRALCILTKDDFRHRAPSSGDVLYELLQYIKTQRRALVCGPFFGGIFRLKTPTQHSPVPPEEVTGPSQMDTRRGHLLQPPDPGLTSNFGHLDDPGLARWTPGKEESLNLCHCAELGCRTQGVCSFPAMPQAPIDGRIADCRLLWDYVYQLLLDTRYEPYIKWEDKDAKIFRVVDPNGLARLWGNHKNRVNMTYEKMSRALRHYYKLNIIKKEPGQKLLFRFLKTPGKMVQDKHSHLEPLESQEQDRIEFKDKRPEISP
The gist of the method: as §1

The target in another assay is T6, ELF5 (Homo sapiens, UniProt Q9UKW6-2 1-255).
T6 sequence: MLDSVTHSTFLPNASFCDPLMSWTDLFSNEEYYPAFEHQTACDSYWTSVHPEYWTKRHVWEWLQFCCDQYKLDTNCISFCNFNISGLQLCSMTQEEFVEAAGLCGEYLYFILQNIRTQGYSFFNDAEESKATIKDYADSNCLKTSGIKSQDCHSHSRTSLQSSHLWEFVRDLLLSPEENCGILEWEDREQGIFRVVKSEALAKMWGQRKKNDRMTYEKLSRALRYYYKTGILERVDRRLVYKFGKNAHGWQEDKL
The gist of the method:
as §1

In a further assay the target is T7, ETV3 (Homo sapiens, UniProt P41162-2 1-143).
T7 sequence: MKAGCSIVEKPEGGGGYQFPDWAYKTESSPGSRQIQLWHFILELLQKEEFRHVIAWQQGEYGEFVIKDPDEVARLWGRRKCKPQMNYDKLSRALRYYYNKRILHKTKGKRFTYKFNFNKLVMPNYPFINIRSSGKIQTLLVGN
The gist of the method:
as §1

Another assay deals with ETV6 (Homo sapiens, UniProt P41212 1-452). The gist of the method:
as §1

Chain of ETV6 (P41212 whole entry): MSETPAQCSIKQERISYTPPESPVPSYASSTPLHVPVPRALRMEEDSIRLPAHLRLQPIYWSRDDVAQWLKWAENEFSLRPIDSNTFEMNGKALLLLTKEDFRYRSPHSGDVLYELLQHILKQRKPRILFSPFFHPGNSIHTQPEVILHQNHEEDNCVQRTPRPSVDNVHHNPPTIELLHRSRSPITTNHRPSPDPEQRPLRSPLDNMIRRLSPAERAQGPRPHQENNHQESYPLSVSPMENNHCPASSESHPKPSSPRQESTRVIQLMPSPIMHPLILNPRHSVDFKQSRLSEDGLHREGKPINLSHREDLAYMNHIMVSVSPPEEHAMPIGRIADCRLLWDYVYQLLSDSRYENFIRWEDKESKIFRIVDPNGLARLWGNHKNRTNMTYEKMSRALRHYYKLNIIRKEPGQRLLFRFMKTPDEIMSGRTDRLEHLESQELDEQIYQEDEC

In the case of CGTTAA, the binding signal is 1.06 fold enrichment (6-mer frequency, TF over GST control) with ERF; 1.18 fold enrichment (6-mer frequency, TF over GST control) in the assay with ETV3L; 1.12 fold enrichment (6-mer frequency, TF over GST control) with ETS2; 1.1 fold enrichment (6-mer frequency, TF over GST control) with SPDEF; 1.12 fold enrichment (6-mer frequency, TF over GST control) with ETV7; 1.19 fold enrichment (6-mer frequency, TF over GST control) in the assay with ELF5. For the same sequence, the binding signal is 1.21 fold enrichment (6-mer frequency, TF over GST control) in the assay with ETV3 and 1.16 fold enrichment (6-mer frequency, TF over GST control) with ETV6.
For TATGAC, the binding signal with ERF was 1.39 fold enrichment (6-mer frequency, TF over GST control); with ETV3L, 1.36 fold enrichment (6-mer frequency, TF over GST control); in the assay with ETS2, 1.31 fold enrichment (6-mer frequency, TF over GST control); in the assay with SPDEF, 1.33 fold enrichment (6-mer frequency, TF over GST control); in the assay with ETV7 it was 1.29 fold enrichment (6-mer frequency, TF over GST control); with ELF5, 1.29 fold enrichment (6-mer frequency, TF over GST control). Moreover, the binding signal in the assay with ETV3 was 1.2 fold enrichment (6-mer frequency, TF over GST control); with ETV6, 1.25 fold enrichment (6-mer frequency, TF over GST control).
Take GTTTCG: the binding signal is 1.38 fold enrichment (6-mer frequency, TF over GST control) with ERF; 1.33 fold enrichment (6-mer frequency, TF over GST control) in the assay with ETV3L; 1.15 fold enrichment (6-mer frequency, TF over GST control) in the assay with ETS2; 1.27 fold enrichment (6-mer frequency, TF over GST control) with SPDEF; 1.27 fold enrichment (6-mer frequency, TF over GST control) with ETV7; 1.12 fold enrichment (6-mer frequency, TF over GST control) with ELF5. In addition, the binding signal in the assay with ETV3 is 1.32 fold enrichment (6-mer frequency, TF over GST control); with ETV6, 1.23 fold enrichment (6-mer frequency, TF over GST control).
Turning to GCGATG, the binding signal in the assay with ERF was 1.38 fold enrichment (6-mer frequency, TF over GST control); with ETV3L, 1.26 fold enrichment (6-mer frequency, TF over GST control); in the assay with ETS2 it was 1.35 fold enrichment (6-mer frequency, TF over GST control); with SPDEF, 1.29 fold enrichment (6-mer frequency, TF over GST control); with ETV7, 1.31 fold enrichment (6-mer frequency, TF over GST control); with ELF5 it was 1.17 fold enrichment (6-mer frequency, TF over GST control). Also, the binding signal in the assay with ETV3 was 1.28 fold enrichment (6-mer frequency, TF over GST control); in the assay with ETV6, 1.18 fold enrichment (6-mer frequency, TF over GST control).
Consider TCAATA, for which the binding signal with ERF was 1.24 fold enrichment (6-mer frequency, TF over GST control); in the assay with ETV3L, 1.24 fold enrichment (6-mer frequency, TF over GST control); with ETS2 it was 1.15 fold enrichment (6-mer frequency, TF over GST control); in the assay with SPDEF, 1.17 fold enrichment (6-mer frequency, TF over GST control); in the assay with ETV7, 1.26 fold enrichment (6-mer frequency, TF over GST control); with ELF5, 1.08 fold enrichment (6-mer frequency, TF over GST control). Moreover, the binding signal with ETV3 was 1.23 fold enrichment (6-mer frequency, TF over GST control); with ETV6 it was 1.14 fold enrichment (6-mer frequency, TF over GST control).
Turning to ATCACC, the binding signal was 1.13 fold enrichment (6-mer frequency, TF over GST control) with ERF; 1.17 fold enrichment (6-mer frequency, TF over GST control) with ETV3L; 1.05 fold enrichment (6-mer frequency, TF over GST control) with ETS2; 1.12 fold enrichment (6-mer frequency, TF over GST control) with SPDEF; 1 fold enrichment (6-mer frequency, TF over GST control) in the assay with ETV7; 1.01 fold enrichment (6-mer frequency, TF over GST control) in the assay with ELF5. Moreover, the binding signal was 1.12 fold enrichment (6-mer frequency, TF over GST control) in the assay with ETV3 and 1.06 fold enrichment (6-mer frequency, TF over GST control) in the assay with ETV6.
Consider ATATTA, for which the binding signal in the assay with ERF is 1.16 fold enrichment (6-mer frequency, TF over GST control); with ETV3L, 1.17 fold enrichment (6-mer frequency, TF over GST control); in the assay with ETS2 it was 1.06 fold enrichment (6-mer frequency, TF over GST control); in the assay with SPDEF, 1.11 fold enrichment (6-mer frequency, TF over GST control); with ETV7 it was 1.1 fold enrichment (6-mer frequency, TF over GST control); with ELF5, 1.09 fold enrichment (6-mer frequency, TF over GST control). Further, the binding signal was 1.18 fold enrichment (6-mer frequency, TF over GST control) with ETV3 and 1.13 fold enrichment (6-mer frequency, TF over GST control) in the assay with ETV6.

These data come from article PMC7862700, “An all-to-all approach to the identification of sequence-specific readers for epigenetic DNA modifications on cytosine”.
